# From ChEMBL document CHEMBL3988442, “University of Dundee, Small-Polar-MMV Screening Library” (2021)
# About 1,200 (3.2%) of roughly 38,000 compounds showed an effect of 50% or more. The median lay at about -58%. The sample holds strong results, similar compounds and a random draw of the others, so the mix is not that of the screen.
# Test system: Plasmodium falciparum
# Experiment: Calibr Malaria Delayed Death Assay SOP
# Assay type: functional, organism-based
# Design: scale not given: in the data most compounds retested in dose-response had high values
# Details: concentration 4.99e-06 (unit not given; other assays of the set use mol/L)
row,SMILES,Percent Effect [%]
1,Cc1ccc(-n2ncc(C(=O)N(C)C3CCN(C)CC3)c2N)cc1C,-13.94
2,COc1cccc([C@@H]2CCN(Cc3ccc4ccccc4n3)C[C@H]2O)c1,-19.61
3,CCOC(=O)[C@H]1[C@@H](O)C(=O)N(C)C12CCN(C(=O)C(CC)CC)CC2,-15.32
4,O=C1N(Cc2cccc(F)c2F)CCCC1(O)CN1CCCOCC1 (stereo unspecified),40.89
5,Clc1ccc2c(c1)C=C(CNC1CCc3ncnn3C1)CO2 (stereo unspecified),-63.09
6,Cc1nc(CNC(=O)Nc2cc(C(F)(F)F)c[nH]c2=O)cs1,-139.2
7,CCn1c(=O)nc(N)c2c(-c3ccc(OC)cc3)csc21,-67.94
8,O=C(CNc1cc(-n2cnnn2)ccc1F)Nc1cc(F)ccc1F,1.352
9,O=c1c2ccccc2nc2n1C(CSc1ccc(Cl)cc1Cl)CN2 (stereo unspecified),-150.5
10,Cc1cc(NC(=O)CN2CCCCC2Cn2nc(C)nc2C)on1 (stereo unspecified),-33.53
11,COc1ncccc1CN1C[C@@H]2COC[C@]2(COc2cccnc2)C1.O=C(O)C(F)(F)F.O=C(O)C(F)(F)F.O=C(O)C(F)(F)F,-33.52
12,CC(C)CNC(=O)CSC1CCc2ccccc2NC1=O (stereo unspecified),-170.7
13,N#Cc1cccnc1OC1CCN(S(=O)(=O)c2ccc(F)c(Cl)c2)CC1,-120.1
14,Cc1cccc(-c2nc(N)nc3c2CN(C(=O)c2ccncn2)C3C)c1 (stereo unspecified),-72.66
15,COCC1CC2(CCN(Cc3ccco3)CC2)CN1C(C)C.O=C(O)C(F)(F)F.O=C(O)C(F)(F)F (stereo unspecified),63.6
16,Cc1ccnc(OC[C@]23COC[C@H]2CN(C(=O)C2=CCCCC2)C3)n1,-29.48
17,CN1CCN(c2ccccc2NC(=O)NCCc2ccccc2)CC1,83.6
18,Cc1cc(N2CCCC3(CN(C)C(=O)O3)C2)c2cc3c(cc2n1)OCO3 (stereo unspecified),-65
19,COCc1n[nH]/c(=N/C(=O)COc2cnc(C)cc2O)s1,-11.35
20,Cn1nc(CN2CCCN(C3CCCC3)CC2)c2c(Cl)cccc21,68.46
21,CCN1C(=O)CCCC12CCCN(C(=O)c1ccncc1F)C2.O=C(O)C(F)(F)F (stereo unspecified),-52.32
22,CC(C)c1nc(N2CCC(N3CCCCCC3)CC2)c2cnn(C)c2n1,50.67
23,CCCOC1CCCN(c2ccnc(C(=O)NCc3ccco3)c2)C1 (stereo unspecified),63.16
24,CCC(C)N(Cc1ccncc1)Cc1ccc(-n2cccn2)cc1 (stereo unspecified),-4.562
25,CC(C)Nc1ncnc2c1CCNCC2,-47.68
26,Cn1nc(-c2ccccc2)c(Br)c1C(=O)O,-35.19

row,SMILES,Percent Effect [%]
1,CCNc1nc(C)c(C(=O)N(C)Cc2nc(CC)no2)s1,-30.42
2,O=C(c1ccc(-c2ccoc2)nc1)N1CCCN(C2CCCCC2)CC1,-100.8
3,CCC[C@H]1CN(S(=O)(=O)c2ccccc2)C[C@@H]1N,16.03
4,CC(C)N(C)CCC(=O)N1CCCC(c2ccc(C(=O)O)cc2)C1 (stereo unspecified),-175.3
5,CC(C1CCN(Cc2ccc(OC(F)F)cc2)CC1)N1CCOCC1 (stereo unspecified),-27.61
6,Cn1cc(CN2CCCC(CCc3ccc(F)cc3F)C2)cn1 (stereo unspecified),88.72
7,O=C(N1CCCC1)N1CCN(Cc2cccnc2)c2ncccc2C1.O=C(O)C(F)(F)F.O=C(O)C(F)(F)F,-47.54
8,CC(C)CN1CCC2(CC1)CC(NS(C)(=O)=O)c1ccccc1O2.O=C(O)C(F)(F)F (stereo unspecified),-52.98
9,CN(C)C(=O)CN1CCC2(COCc3cnc(N4CCOCC4)nc32)C1.O=C(O)C(F)(F)F (stereo unspecified),13
10,O=c1c(CN2CCCCCC2)coc(O)c1CN1CCOCC1,-41.33
11,COCCC(=O)N1CCC2(CC1)CC(c1ccccc1)CN(C)C2 (stereo unspecified),-5.324
12,CN(CCO)Cc1cc(Cl)ccc1OCC(O)CN1CCCCCC1 (stereo unspecified),81.18
13,Cc1nc(CN(C)C2CCN(CC3CCOCC3)C2)no1 (stereo unspecified),-100.7
14,c1ccc(-n2cnnc2CCCN2CCOCC2)cc1,-26.23
15,CC(C)NC(=O)CN1CCCNCC1,-82.69
16,Cc1nc(CN2CCCCC2Cn2cccn2)nc2ccccc12 (stereo unspecified),70.28
17,Brc1ccc(C2(NCc3noc(C4CC4)n3)CCC2)cc1,8.334
18,C[C@@H](O)CNC(=O)c1nc(Cc2c(Cl)cccc2Cl)no1,-61.62
19,Oc1ccccc1CN1CCCCCC1c1cccs1 (stereo unspecified),-50.57
20,Cc1ccc([C@]2(O)CC[C@H]3CN(Cc4cccnc4)C[C@H]32)nc1,-69.34
21,CS(=O)(=O)NCc1cnc2n1CCN(Cc1ccco1)CC2.O=C(O)C(F)(F)F,-61.12
22,Cc1cc(CN2CCC(CNS(=O)(=O)c3ccccc3Cl)CC2)c(C)o1,52.45
23,O=C(Cn1ccc2ccccc21)NC[C@@H]1CCCN2CCCC[C@H]12,-17.29
24,CCOCc1cncc2c1CCN(C(=O)c1cscn1)C2.O=C(O)C(F)(F)F,-50.24
25,O=C1CC2(CCCC2)CC(=O)N1Cc1nc2ncccn2n1,-57.36
26,COc1ccc(NC(=O)c2nc(C)sc2C)cn1,-37.98

row,SMILES,Percent Effect [%]
1,COCCNC(=O)Cn1cc2c(n1)c(C)nn2C,-119.4
2,O=C(C[S+]([O-])Cc1cccc(Cl)c1)NC1CCCC1 (stereo unspecified),-107.7
3,COCC1CC2(CCN(Cc3ccc(C)o3)CC2)CN1C(C)C.O=C(O)C(F)(F)F.O=C(O)C(F)(F)F (stereo unspecified),34.42
4,Cn1cnc2c1CCN(Cc1ccc(Cl)c3cccnc13)C2,-32.7
5,CC(C)C1Nc2ccccc2C(=O)N1CC(=O)Nc1nc2c(s1)CCC2 (stereo unspecified),15.72
6,CN1CCCN(c2nccc(-c3c[nH]c4ccc(Br)cc34)n2)CC1,40.41
7,COCCNC(=O)NCc1cccc(-n2ccnc2)c1,-31.59
8,COc1cccc(Cn2ncnc2CNC(C)=O)c1,-17.74
9,Cc1cc(CN2CCC(C3CCN(CCc4ccccc4)C3)CC2)[nH]n1 (stereo unspecified),35.64
10,CC(C)[C@H]1CN(C2Cc3ccccc3C2)C[C@@H]1NS(C)(=O)=O,31.34
11,CN1CCCCCC1C(=O)N1CCN(c2ccccc2C#N)CC1 (stereo unspecified),59.17
12,Cc1ccccc1C(C(=O)NCCN1CCC(CO)CC1)N(C)C (stereo unspecified),-106.7
13,CCN(c1ccc(C(=O)NCc2cc[nH]n2)cc1)C(C)C,57.8
14,Cc1ccc2c(c1)CCC21CCN(CCO)CC1,15.58
15,O=C(Cn1cc(-c2ccccc2)ncc1=O)NC1CCCCC1,-177.8
16,O=C(CC1CC1)N1CCO[C@H]2[C@H](OCCCn3cccn3)CC[C@@H]21.O=C(O)C(F)(F)F,-14.73
17,COc1cc(C(C)=O)ccc1OCCNCc1ccco1.Cl,-1.065
18,CCN(CCN1CCOCC1)C(=O)c1cccnc1,-63.54
19,CN1Cc2cc(F)ccc2N(CC(C)(C)O)CCC1=O,-102.4
20,Cc1cnn(CCNCc2c(C)nn(Cc3ccccc3)c2C)c1,31.58
21,CC(=O)N1CC(C)CN(C(=O)c2cnccn2)c2ccccc21 (stereo unspecified),-30.69
22,O=C(c1cccnc1)N1CCC2(CC1)CN(c1ccccn1)CCO2,-57.82
23,Cc1nc(C)n(CC2CCCN2Cc2ncc(-c3ccccc3)o2)n1 (stereo unspecified),26.63
24,COCCNc1cc(C)nn2cnnc12,-138.9
25,Cc1cc(=O)n(C)cc1NC(=O)Cc1cccc(F)c1,-34.19
26,CCc1nnc(CN2CCCCC2Cn2cncn2)o1 (stereo unspecified),-69.23

row,SMILES,Percent Effect [%]
1,O=C1CCCN1Cc1ncn2c1CN(C(=O)C1CC=CC1)CCC2,-7.909
2,Cc1nn(CC(=O)N2CCC3(CN(C)C(=O)O3)C2)c(=O)c2ccccc12 (stereo unspecified),-0.9093
3,CCC(=O)N1CCC2(CC1)COc1ccccc1S(=O)(=O)N(C)C2,-32.01
4,O=C(C1CCCO1)N1CCCC2(CCN(c3cccnc3)CC2)C1.O=C(O)C(F)(F)F (stereo unspecified),-72.8
5,CC(C)c1nccn1CC1CCCN1Cc1nc2ccccc2n1C (stereo unspecified),20.35
6,COc1ncccc1CN1C[C@@H]2OCCN(CCN(C)C)[C@@H]2C1.O=C(O)C(F)(F)F.O=C(O)C(F)(F)F.O=C(O)C(F)(F)F,-6.564
7,Cc1cc(C)cc(CN2CCN(Cc3cc(C#N)n(C)c3)CC2=O)c1,14.32
8,CCNC(=O)[C@@H]1C[C@H](N)CN1c1cc(CC)nc(N(C)C)n1,-75.2
9,CCc1c(C)sc2ncnc(N3CC[C@@H](N4CCC(O)CC4)[C@H](O)C3)c12,74.53
10,CCc1ocnc1C(=O)N1CCOC(c2nc(C(C)C)n[nH]2)C1 (stereo unspecified),-32.06
11,CNC(=O)CN1CCC(CN(C)Cc2ccccc2N(C)C)CC1,-85.31
12,Cc1cc(F)ccc1N1CCC(N2C[C@@H](C)[C@@](C)(O)C2)CC1,37.17
13,CC(=O)N1CCCC(C(=O)NCCc2csc(-c3ccncc3)n2)C1 (stereo unspecified),-77.87
14,Cc1n[nH]cc1CNC1CCN(c2ccc(F)cc2)CC1.Cl,-38.43
15,Cc1cccc(Nc2nccnc2C2CCCN(CC(=O)N(C)C)C2)n1 (stereo unspecified),-114.3
16,CCN(Cc1ccc(S(C)(=O)=O)cc1)Cc1nc(COC)no1,-129.1
17,CCN(CC)C(=O)C1CCN(c2ccc(Cl)cc2C#N)CC1,-152.7
18,CN(C)c1nc(NCCc2cnccn2)ncc1F,-28.24
19,c1ccc(-c2cc(CN3C[C@H]4CC[C@H]3C4)on2)cc1,2.742
20,Cc1cc(-c2cccc3c2CCNC3)cnc1-n1cnnc1,-23.79
21,Cc1nc(CN2CCC3(CCCN(Cc4ccncc4)C3)C2=O)cs1.O=C(O)C(F)(F)F.O=C(O)C(F)(F)F.O=C(O)C(F)(F)F (stereo unspecified),-86.96
22,O=C(N1CCSCC1)C1(O)Cc2ccccc2C1,-49.25
23,CN(C)C(=O)Cc1ccc(-c2cccc3c2CCNC3)cc1,-89.76
